APE1 inh-1 – APE1 (human) endonuclease inhibition; AID 2517; P27695; 350,000 compounds, 0.35% hits; Potency, µM (series often up to 65.8 µM), for the others: at the highest dose activity change, negative = inhibition, actives largely listed as inhibitors; recombinant APE1, TAMRA/BHQ-2 abasic DNA cleavage fluorescence;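 further: plate controls were vehicle for no effect and reference inhibitor for full effect; nearly all actives have a fitted effect of over 55% in size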
Target sequence (P27695 whole entry, looked up): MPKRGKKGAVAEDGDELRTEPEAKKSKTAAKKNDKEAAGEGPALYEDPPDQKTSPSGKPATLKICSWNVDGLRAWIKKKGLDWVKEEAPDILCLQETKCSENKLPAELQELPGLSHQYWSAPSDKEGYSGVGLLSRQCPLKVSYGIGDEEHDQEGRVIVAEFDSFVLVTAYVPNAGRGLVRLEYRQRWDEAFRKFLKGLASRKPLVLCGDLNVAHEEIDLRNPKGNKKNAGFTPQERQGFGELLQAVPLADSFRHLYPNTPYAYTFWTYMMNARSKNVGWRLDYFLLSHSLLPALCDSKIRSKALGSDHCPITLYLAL
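0.75 nM APE1 + cpd, 15 min RT; start w/ 50 nM TAMRA/BHQ-2 THF-abasic dsDNA; kinetic fluor 525/598 nm ×3 reads @60 s; Δ(read3−read1); normalized to DMSO and NSC13755 control wells.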
KDM4E inh – JMJD2E (human) inhibition; 230,000 compounds, 1.6% hits; B2RXH2; JMJD2E catalytic domain, FDH-coupled NADH fluorescence (FDH is formaldehyde dehydrogenase); Potency, µM (series often up to 57.1 µM), for inactives: at the top dose activity change, negative = inhibition, most hits filed as inhibitors; active means well fitted inhibition curve with a large enough effect, not every such curve was filed as active; inconclusive means small, poorly fitted or top-dose-only effect, or another doubt; inactive means no such curve, though single readings can be large or run the other way;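 further: 0% = wells with enzyme and -100% = buffer wells without enzyme; nearly all actives have a fitted effect of over 50% in size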
Target sequence (B2RXH2 1-337 limits assumed): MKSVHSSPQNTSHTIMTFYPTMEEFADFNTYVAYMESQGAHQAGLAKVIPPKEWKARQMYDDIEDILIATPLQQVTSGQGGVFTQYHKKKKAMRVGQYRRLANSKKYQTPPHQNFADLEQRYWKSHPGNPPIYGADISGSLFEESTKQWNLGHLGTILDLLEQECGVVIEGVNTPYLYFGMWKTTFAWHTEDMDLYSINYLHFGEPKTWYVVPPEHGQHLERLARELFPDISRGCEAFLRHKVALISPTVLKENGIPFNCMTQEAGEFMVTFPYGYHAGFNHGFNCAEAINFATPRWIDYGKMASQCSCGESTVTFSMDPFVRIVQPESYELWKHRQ
L3MBTL1 inh – inhibitors of human L3MBTL1 | Q9Y468 | AlphaScreen L3MBTL1–H3K9me1 peptide binding | Potency, µM (doses to about 57.1 µM), for the others: at the highest dose activity, negative = inhibition, most hits filed as inhibitors | 230,000 compounds, 0.66% hits | AID 485360; further: nearly all actives have a fitted effect of over 60% in size
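Displacement of a biotinylated histone H3(1-15) peptide monomethylated at Lys9 (75 nM) from L3MBTL1 (50 nM) was measured by AlphaScreen after a 30 min room-temperature compound incubation; cefsulodin titration served as intraplate control.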
TDP1 inh – TDP1 (human) enzyme inhibition | recombinant TDP1, AlphaScreen DNA substrate cleavage | 350,000 compounds, 0.28% hits | Q9NUW8 | Potency, µM (highest dose often 130 µM), inactives show top-dose activity change, negative = inhibition, usual class: inhibitors; further: nearly all actives have a fitted effect of over 40% in size
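Enzyme-compound mixtures sat 15 min at room temperature, followed by a 5 min reaction with 15 nM final substrate and 10 min with AlphaScreen beads. Recombinant human Tdp1 was used at 1 nM final.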
RECQ1 inh-1 – RECQ1 (human) helicase inhibition | P46063 | RECQ1 DNA unwinding, red fluorescence kinetic read | Potency, µM (series often up to 57.3 µM), for the others: at the highest dose activity, negative = inhibition, actives largely listed as inhibitors | 240,000 compounds, 0.54% hits | AID 2549;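 further: plate controls were vehicle for no effect and no enzyme for full effect; nearly all actives have a fitted effect of over 30% in size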
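RECQ1T1 50 nM; forked duplex (20 bp + 30-nt ss tails) 200 nM, ATP 2 mM final; pH 8.0, 2 mM MgCl2, 2.5 ug/ml poly(dI-dC); 15 min compound preincubation; discontinuous kinetic read over 2 h at RT.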
BLM inh-1 – Bloom syndrome helicase (human) inhibition | AID 2528 | 350,000 compounds, 0.2% hits | P54132 | Potency, µM (series often up to 56.1 µM), for inactives: at the top dose activity change, negative = inhibition, most hits filed as inhibitors | recombinant BLM DNA unwinding, fluorescence dequenching;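 further: plate controls were vehicle for no effect and no enzyme for full effect; nearly all actives have a fitted effect of over 35% in size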
APE1 dye cs – counter-screen for APE1 inhibitors: DNA dye displacement; DNA fluorescent dye displacement counterscreen, fluorescence; 480 compounds, 7% hits; shares compounds with APE1 inh-1; Potency, µM (highest dose often 28.5 µM), for the others: at the highest dose activity change, negative = inhibition, usual class: inhibitors;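 further: loss of thiazole orange fluorescence as the dye is displaced from duplex DNA; 0% = ThO with dsDNA and no compound and -100% = ThO without dsDNA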
EndoIV counter – Endo IV (E. coli) inhibition counter-screen; shares compounds with APE1 inh-1; E. coli Endo IV, fluorogenic AP-site DNA cleavage; Potency, µM (doses to about 27.1 µM), for inactives: at the top dose activity change, negative = inhibition, actives largely listed as inhibitors; 560 compounds, 4% hits;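 further: plate controls were uninhibited enzyme wells for no effect and no enzyme buffer wells for full effect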
APE1 inh-2 – APE1 (human) endonuclease inhibition, confirmation. shares compounds with APE1 inh-1. purified APE1, fluorogenic abasic-site DNA cleavage. Potency, µM (doses to about 57.1 µM), without a hit: at the highest dose activity change, negative = inhibition, actives largely listed as inhibitors. 750 compounds, 44% hits. AID 2572; further: nearly all actives have a fitted effect of over 30% in size
APE1 FP – displaces DNA from human APE1 in FP assay | 480 compounds, 7% hits | APE1 binding to TAMRA-labelled double-stranded DNA, fluorescence polarization displacement | shares compounds with APE1 inh-1 | Potency, µM (series often up to 28.5 µM), inactives show at the highest dose activity, negative = inhibition, most hits filed as inhibitors | AID 2573
BLM inh-2 – confirmation of inhibitors of human Bloom syndrome helicase BLM. shares compounds with BLM inh-1. BLM DNA unwinding, fluorescence quenching, biochemical. Potency, µM, without a hit: max response, negative = inhibition, most hits filed as inhibitors. 220 compounds, 40% hits;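 further: strand separation dequenches TAMRA so unwinding raises red fluorescence; series mostly up to about 69 µM; nearly all actives have a fitted effect of over 45% in size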
RECQ1 inh conf – confirmation of human RECQ1 helicase inhibitors; 610 compounds, 28% hits; shares compounds with RECQ1 inh-1; Potency, µM (highest dose often 229 µM), without a hit: at the highest dose activity change, negative = inhibition, actives largely listed as inhibitors; RECQ1 helicase DNA unwinding, fluorescence; further: nearly all actives have a fitted effect of over 45% in size
RECQ1 ADP FP – displaces ADP in a fluorescence polarization counter-screen for RECQ1 hits; shares compounds with RECQ1 inh-1; 530 compounds, 27% hits; Potency, µM (top dose mostly 228 µM), for inactives: top-dose activity change, negative = inhibition, usual class: inhibitors; ADP fluorescence polarization displacement counterscreen; further: nearly all actives have a fitted effect of over 45% in size
RECQ1 inh-2 – blocks human RECQ1 DNA unwinding | Potency, µM (top dose mostly 119 µM), without a hit: at the highest dose activity, negative = inhibition, hits mostly inhibitors | shares compounds with RECQ1 inh-1 | AID 504841 | recombinant RECQ1 DNA unwinding, red fluorescence | 1,100 compounds, 15% hits; further: nearly all actives have a fitted effect of over 50% in size
The depositor's hits bear a star; i = inactive; ? = inconclusive; / = not tested or not shown; ! = a repeat was not active; [ ] = remark or other dose. This excerpt belongs to a sample that is enriched for hits. Unless noted, the call rests on the fitted dose curve; in most records, active means well fitted curve in the direction sought with a large enough effect; inconclusive means small, poorly fitted or top-dose-only effect, or another doubt; inactive means no such curve, though single readings can be large; an effect the other way counts as inactive or inconclusive. Unless noted, on the % scale 0 is the no-effect control and ±100 the full control effect; potency means the concentration at half of the fitted maximal effect.

SMILES	APE1 inh-1	KDM4E inh	L3MBTL1 inh	TDP1 inh	RECQ1 inh-1	BLM inh-1	APE1 dye cs	EndoIV counter	APE1 inh-2	APE1 FP	RECQ1 inh-2	others
Cc1c2c(c(O)c3c(O)cccc13)C(=O)O[C@H]2C1C(N(C)C)C(O)=C(C(N)=O)C(=O)[C@H]1O (some centres undefined)	2µM*	/	/	/	3.2µM*	18µM*	10µM*	-4%[57.1 µM]	1.4µM*	2.2µM*	?	RECQ1 inh conf=40µM*;RECQ1 ADP FP=16µM*
O=C(OCC1OC(OC(=O)c2cc(O)c(O)c(OC(=O)c3cc(O)c(O)c(O)c3)c2)[C@@H](OC(=O)c2cc(O)c(O)c(OC(=O)c3cc(O)c(O)c(O)c3)c2)C(OC(=O)c2cc(O)c(O)c(OC(=O)c3cc(O)c(O)c(O)c3)c2)C1OC(=O)c1cc(O)c(O)c(OC(=O)c2cc(O)c(O)c(O)c2)c1)c1cc(O)c(O)c(OC(=O)c2cc(O)c(O)c(O)c2)c1 (some centres undefined)	/	0.28µM*	/	24%[56.1 µM]	0.032µM*	0.071µM*	/	5µM*	0.0032µM*	/	/	RECQ1 inh conf=1.1µM*;RECQ1 ADP FP=?
COC(=O)c1c(NC(=O)COC(=O)c2ccc(NC(=O)CC#N)cc2)sc2c1CCCCC2	14%	5µM*	?	3%	i	32µM*	/	/	/	/	/	BLM inh-2=?
CCCCn1c(NC(=O)c2ccco2)c(S(=O)(=O)c2ccc(C)cc2)c2nc3ccccc3nc21	?	?	-8%	0%	?	-23%	/	/	/	/	-28%
CCCSC1=N/C(=C\C=C\c2ccco2)C(=O)S1	4µM*	8.9µM*	5.6µM*	/	7.9µM*	20µM*	-3%	18%	?	?	?	RECQ1 inh conf=32µM*;RECQ1 ADP FP=13µM*
C=CCn1c(SCC(=O)N2c3ccccc3Sc3ccccc32)nnc1-c1ccco1	-1%	3%	-22%	/	-2%	-7%	/	/	/	/	/	RECQ1 inh conf=-10%;RECQ1 ADP FP=11%
O=C(NN1C(=O)/C(=C/C=C/c2ccco2)SC1=S)c1ccncc1	4.5µM*	20µM*	/	/	3.5µM*	2%	1%	86%	4.5µM*	?	/	RECQ1 inh conf=22µM*;RECQ1 ADP FP=13µM*
Cc1cc(O)c(Oc2cc(C)cc(O)c2O)c(O)c1	10µM*	13µM*	-2%	4%	13µM*	-4%	5%	77%	?	6%	?
CC(C)(C)[C@@H](O)C(Cc1ccc(Cl)cc1)n1cncn1 (some centres undefined)	-5%	/	/	13%	-4%	2%	/	/	/	/	/
Cc1ccc(C(c2ccc(C)o2)c2cccc([N+](=O)[O-])c2O)o1	7%	-9%	-24%	10%	?	-10%	/	/	/	/	?
O=C(CCCN1C(=O)/C(=C/c2ccco2)SC1=S)Nc1cccc(C(=O)O)c1	7.9µM*	?	-86%	/	8.9µM*	?	1%	106%	?	-9%	/	RECQ1 inh conf=71µM*;RECQ1 ADP FP=0%[91.9 µM]
Cc1ccc(NC2=C(Cl)C(=O)c3ccccc3C2=O)cc1	-4%	2%	-6%	3%	-1%	-12%	/	/	/	/	/
CC/C(=C/c1sc2ccc(C)cc2[n+]1CCCS(=O)(=O)[O-])SC	-10%	-3%	/	-2%	?	-3%	/	/	/	/	-4%
Cc1ccc(S(=O)(=O)NC2=NCN(CCOC(=O)c3ccc([N+](=O)[O-])cc3)CN2)cc1	6%	3%	/	-4%	-3%	3%	/	/	/	/	/
O=c1oc2c(O)c(O)cc3c(=O)oc4c(O)c(O)cc1c4c23	0.045µM*!	2.5µM*	?	0.1µM*	0.56µM*	2µM*	0.089µM*	?	0.014µM*	28µM*	/	RECQ1 inh conf=?;RECQ1 ADP FP=4.5µM*
NCCc1ccc(O)c(O)c1	0.56µM*	13µM*	2%	/	14µM*	-10%	-3%[57.1 µM]	110%[57.1 µM]	?	?	/	RECQ1 inh conf=?;RECQ1 ADP FP=89µM*
Cn1c(=O)c2sccc2n2c(CCC(=O)N3CCN(c4ccc(F)cc4)CC3)nnc12	/	/	/	4%	/	1%	/	/	/	/	/
O=C1CCCC2=C1C(c1ccco1)Nc1ccc3ccccc3c12 (centres undefined)	14µM*	?	3.2µM*	?	10µM*	-28%	-9%	4%	4µM*	?	16µM*	RECQ1 inh conf=25µM*;RECQ1 ADP FP=50µM*
C=CCNC(=O)c1onc(CSc2cccc(OC)c2)c1C(=O)O	1%	-4%	13%	5%	-6%	1%	/	/	/	/	/	RECQ1 inh conf=6%;RECQ1 ADP FP=?
O=C(Nc1cccc(-c2nc3cccnc3s2)c1)c1cccnc1Cl	1%	-26%	/	1%	-9%	-9%	/	/	/	/	/
O=C1C=C(O)c2cccc(O)c2C1=O	?	7.9µM*	/	/	?	0%	-3%	-3%	-4%[24.4 µM]	2%	-11%
COC(=O)c1ccc(CSc2c(C(C)C)cnc3c2c(=O)n(C)c(=O)n3C)cc1	/	/	/	0%	/	-1%	/	/	/	/	/
Cc1nn2c(COc3ccc(NC(=O)C(C)C)cc3)nnc2c2ccccc12	9%	2%	/	0%	?	1%	/	/	/	/	-9%
